Activity calls are given as the source filed them. Rule for the calls: active = hit-call score of the fitted dose curve at least 0.9, where 1 is the maximum; inactive = score below 0.9.
Assay: ATG_PXRE_CIS: Attagene CIS-FACTORIAL HepG2 Assay for human Pregnane X Receptor Element (PXRE) (AID 2282957)
Conditions: HepG2 Attagene CIS-FACTORIAL PXRE reporter, mRNA; actives raise or lower the signal
In short: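 Transiently transfected HepG2 cells were dosed and incubated for 24 h. RNA was then isolated, DNase-treated, reverse-transcribed and reporter sequences amplified. Labeled, HpaI-digested fragments were quantified by capillary electrophoresis against DMSO.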

Question: Which outcome does the source give for `c1ccc2occc2c1` here?
Answer: inactive

Question: Which outcome does the source give for `CN(C)CCCN1c2ccccc2Sc2ccc(Cl)cc21` here?
Answer: inactive

Question: With `O=C1CCCCC1` as the compound, how does the outcome read?
Answer: inactive

Question: With `CC(C)OC(=O)C(C)(C)Oc1ccc(C(=O)c2ccc(Cl)cc2)cc1` as the compound, how does the AC50 read?
Answer: 12.3 µM (active)

Question: Which AC50 does the source give for `Cc1ccc(C(C)(C)C)c(O)c1` here?
Answer: 25 µM (active)

Question: With `Nc1nc(=S)c2[nH]cnc2[nH]1` as the compound, how does the AC50 read?
Answer: 100 µM (active)

Question: Which outcome does the source give for `CO[C@@H]1COCC[C@@H]1N[C@@H]1CC[C@@](C(=O)N2CCc3ncc(C(F)(F)F)cc3C2)(C(C)C)C1` here?
Answer: inactive

Question: For `CCCCCCCCCCCCCCCCO`, which outcome is on record?
Answer: inactive

Question: For `CC(=O)OC1CC(C)OC(C)O1` (stereo not given), which outcome is on record?
Answer: inactive

Question: With `CC1(C)C(=O)NC(=O)N1CO` as the compound, how does the outcome read?
Answer: inactive

Question: With `Cn1cnc2c1c(=O)[nH]c(=O)n2C` as the compound, how does the outcome read?
Answer: inactive

Question: Which AC50 does the source give for `CC(C)(O)c1ccc(CNC(=O)c2cccnc2Oc2ccc(F)cc2)cc1` here?
Answer: 7.12 µM (active)

Question: Which outcome does the source give for `CCCC(=O)O` here?
Answer: inactive

Question: With `O=C(O)c1cccnc1` as the compound, how does the outcome read?
Answer: inactive

Question: For `COC(=O)CCC(=O)OC`, which outcome is on record?
Answer: inactive

Question: With `C#CC(O)C(CC)CCCC` (stereo not given) as the compound, how does the AC50 read?
Answer: 15 µM (active)

Question: With `NCCOCCOCCN` as the compound, how does the outcome read?
Answer: inactive

Question: For `NC=O`, which outcome is on record?
Answer: inactive

Question: Which AC50 does the source give for `O=C(O)c1[nH]n(-c2ccc(S(=O)(=O)O)cc2)c(=O)c1N=Nc1ccc(S(=O)(=O)O)cc1` here?
Answer: 69.5 µM (active)

Question: For `CCc1nc(N)nc(N)c1-c1ccc(Cl)cc1`, which outcome is on record?
Answer: inactive

Question: For `Nc1nc(Cl)nc2c1ncn2[C@H]1C[C@H](O)[C@@H](CO)O1`, which outcome is on record?
Answer: inactive

Question: With `CCCCCCCCCCCCCCOS(=O)(=O)O` as the compound, how does the outcome read?
Answer: inactive

Question: With `Cc1cn([C@H]2C=C[C@@H](CO)O2)c(=O)[nH]c1=O` as the compound, how does the outcome read?
Answer: inactive

Question: Which AC50 does the source give for `Cc1c(C)c2c(c(C)c1O)CCC(C)(COc1ccc(CC3SC(=O)NC3=O)cc1)O2` (stereo not given) here?
Answer: 2.01 µM (active)

Question: Which outcome does the source give for `CC1=C(C)S(=O)(=O)CCS1(=O)=O` here?
Answer: inactive

Question: With `O=C1O[C@H]([C@H](O)CO)C(O)=C1O` as the compound, how does the outcome read?
Answer: inactive

Question: For `CCc1cc(C2=C(C(=O)O)N(c3ccccc3C(F)(F)F)S(=O)(=O)c3ccccc32)cc2c1OCO2`, which AC50 is on record?
Answer: 2.14 µM (active)

Question: Which AC50 does the source give for `OCC(CO)n1cnc(-c2ccc(F)cc2)c1-c1ccnc(Oc2ccccc2)n1` here?
Answer: 7.89 µM (active)

Question: Which outcome does the source give for `CC(C)COC(=O)CCCCC(=O)OCC(C)C` here?
Answer: inactive

Assay: ATG_PPRE_CIS: Attagene CIS-FACTORIAL HepG2 Assay for human Peroxisome Proliferator-activated Response Element (PPRE) (AID 2282958)
Conditions: HepG2 PPRE cis-element reporter, Attagene transcription factor profiling; actives raise or lower the signal
In short: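 DMSO served as negative control and baseline for bidirectional curve fitting. Signal came from PPRE-regulated reporter mRNA in HepG2 cells, measured 24 h post-dosing by RT-PCR, 6-FAM primer extension and capillary electrophoresis.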

Question: Which outcome does the source give for `CN(C)CCCN1c2ccccc2Sc2ccc(Cl)cc21` here?
Answer: inactive

Question: Which outcome does the source give for `O=C1CCCCC1` here?
Answer: inactive

Question: For `CO[C@@H]1COCC[C@@H]1N[C@@H]1CC[C@@](C(=O)N2CCc3ncc(C(F)(F)F)cc3C2)(C(C)C)C1`, which outcome is on record?
Answer: inactive

Question: For `CCCCCCCCCCCCCCCCO`, which outcome is on record?
Answer: inactive

Question: For `CC(=O)OC1CC(C)OC(C)O1` (stereo not given), which outcome is on record?
Answer: inactive

Question: For `CC1(C)C(=O)NC(=O)N1CO`, which outcome is on record?
Answer: inactive

Question: For `Cn1cnc2c1c(=O)[nH]c(=O)n2C`, which outcome is on record?
Answer: inactive

Question: With `CCCC(=O)O` as the compound, how does the outcome read?
Answer: inactive

Question: Which outcome does the source give for `O=C(O)c1cccnc1` here?
Answer: inactive

Question: With `COC(=O)CCC(=O)OC` as the compound, how does the outcome read?
Answer: inactive

Question: Which outcome does the source give for `NC=O` here?
Answer: inactive

Question: Which outcome does the source give for `O=C(O)c1[nH]n(-c2ccc(S(=O)(=O)O)cc2)c(=O)c1N=Nc1ccc(S(=O)(=O)O)cc1` here?
Answer: inactive

Question: Which AC50 does the source give for `CCc1nc(N)nc(N)c1-c1ccc(Cl)cc1` here?
Answer: 26.8 µM (active)

Question: For `CCCCCCCCCCCCCCOS(=O)(=O)O`, which outcome is on record?
Answer: inactive

Question: Which outcome does the source give for `Cc1cn([C@H]2C=C[C@@H](CO)O2)c(=O)[nH]c1=O` here?
Answer: inactive

Question: For `CC1=C(C)S(=O)(=O)CCS1(=O)=O`, which AC50 is on record?
Answer: 89.5 µM (active)

Question: For `O=C1O[C@H]([C@H](O)CO)C(O)=C1O`, which outcome is on record?
Answer: inactive

Question: Which AC50 does the source give for `OCC(CO)n1cnc(-c2ccc(F)cc2)c1-c1ccnc(Oc2ccccc2)n1` here?
Answer: 0.357 µM (active)

Question: For `CC(C)COC(=O)CCCCC(=O)OCC(C)C`, which outcome is on record?
Answer: inactive

Assay: ATG_RORE_CIS: Attagene CIS-FACTORIAL HepG2 Assay for human RAR-related Orphan Receptor Element (RORE) (AID 2282959)
Conditions: HepG2 Attagene cis-factorial RORE reporter, mRNA; actives raise or lower the signal
In short: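 Transfect HepG2 with MRTUs; treat 24 h; extract RNA; RT with oligo(dT); PCR with reporter-specific primers; 6-FAM primer extension; HpaI digest 2 h at 37 C; capillary electrophoresis. Fit vs DMSO, bidirectional.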

Question: With `c1ccc2occc2c1` as the compound, how does the outcome read?
Answer: inactive

Question: Which outcome does the source give for `CN(C)CCCN1c2ccccc2Sc2ccc(Cl)cc21` here?
Answer: inactive

Question: For `O=C1CCCCC1`, which outcome is on record?
Answer: inactive

Question: Which AC50 does the source give for `CC(C)OC(=O)C(C)(C)Oc1ccc(C(=O)c2ccc(Cl)cc2)cc1` here?
Answer: 27.5 µM (active)

Question: With `Cc1ccc(C(C)(C)C)c(O)c1` as the compound, how does the outcome read?
Answer: inactive

Question: With `Nc1nc(=S)c2[nH]cnc2[nH]1` as the compound, how does the outcome read?
Answer: inactive

Question: Which outcome does the source give for `CO[C@@H]1COCC[C@@H]1N[C@@H]1CC[C@@](C(=O)N2CCc3ncc(C(F)(F)F)cc3C2)(C(C)C)C1` here?
Answer: inactive

Question: Which outcome does the source give for `CCCCCCCCCCCCCCCCO` here?
Answer: inactive

Question: Which outcome does the source give for `CC(=O)OC1CC(C)OC(C)O1` (stereo not given) here?
Answer: inactive

Question: With `CC1(C)C(=O)NC(=O)N1CO` as the compound, how does the outcome read?
Answer: inactive

Question: Which outcome does the source give for `Cn1cnc2c1c(=O)[nH]c(=O)n2C` here?
Answer: inactive

Question: For `CC(C)(O)c1ccc(CNC(=O)c2cccnc2Oc2ccc(F)cc2)cc1`, which outcome is on record?
Answer: inactive

Question: With `CCCC(=O)O` as the compound, how does the outcome read?
Answer: inactive

Question: With `O=C(O)c1cccnc1` as the compound, how does the outcome read?
Answer: inactive

Question: With `COC(=O)CCC(=O)OC` as the compound, how does the outcome read?
Answer: inactive

Question: Which outcome does the source give for `C#CC(O)C(CC)CCCC` (stereo not given) here?
Answer: inactive

Question: For `NCCOCCOCCN`, which outcome is on record?
Answer: inactive

Question: For `NC=O`, which outcome is on record?
Answer: inactive

Question: Which outcome does the source give for `O=C(O)c1[nH]n(-c2ccc(S(=O)(=O)O)cc2)c(=O)c1N=Nc1ccc(S(=O)(=O)O)cc1` here?
Answer: inactive

Question: With `CCc1nc(N)nc(N)c1-c1ccc(Cl)cc1` as the compound, how does the AC50 read?
Answer: 42.5 µM (active)

Question: Which outcome does the source give for `Nc1nc(Cl)nc2c1ncn2[C@H]1C[C@H](O)[C@@H](CO)O1` here?
Answer: inactive

Question: For `Cc1cn([C@H]2C=C[C@@H](CO)O2)c(=O)[nH]c1=O`, which outcome is on record?
Answer: inactive

Question: With `CC1=C(C)S(=O)(=O)CCS1(=O)=O` as the compound, how does the outcome read?
Answer: inactive

Question: With `O=C1O[C@H]([C@H](O)CO)C(O)=C1O` as the compound, how does the outcome read?
Answer: inactive

Question: For `CCc1cc(C2=C(C(=O)O)N(c3ccccc3C(F)(F)F)S(=O)(=O)c3ccccc32)cc2c1OCO2`, which outcome is on record?
Answer: inactive

Question: For `OCC(CO)n1cnc(-c2ccc(F)cc2)c1-c1ccnc(Oc2ccccc2)n1`, which outcome is on record?
Answer: inactive

Question: With `CC(C)COC(=O)CCCCC(=O)OCC(C)C` as the compound, how does the outcome read?
Answer: inactive

Source: PubChem BioAssay (EPA / NIEHS)
